Laboratory results from ChEMBL document CHEMBL2218924, “A broad activity screen in support of a chemogenomic map for kinase signalling research and drug discovery” (Biochem J, 2013).

Legend:
[1] = target: T1, Ephrin type-B receptor 2 (Homo sapiens) (UniProt P29323); settings: at 1 µM
T1 sequence (whole entry): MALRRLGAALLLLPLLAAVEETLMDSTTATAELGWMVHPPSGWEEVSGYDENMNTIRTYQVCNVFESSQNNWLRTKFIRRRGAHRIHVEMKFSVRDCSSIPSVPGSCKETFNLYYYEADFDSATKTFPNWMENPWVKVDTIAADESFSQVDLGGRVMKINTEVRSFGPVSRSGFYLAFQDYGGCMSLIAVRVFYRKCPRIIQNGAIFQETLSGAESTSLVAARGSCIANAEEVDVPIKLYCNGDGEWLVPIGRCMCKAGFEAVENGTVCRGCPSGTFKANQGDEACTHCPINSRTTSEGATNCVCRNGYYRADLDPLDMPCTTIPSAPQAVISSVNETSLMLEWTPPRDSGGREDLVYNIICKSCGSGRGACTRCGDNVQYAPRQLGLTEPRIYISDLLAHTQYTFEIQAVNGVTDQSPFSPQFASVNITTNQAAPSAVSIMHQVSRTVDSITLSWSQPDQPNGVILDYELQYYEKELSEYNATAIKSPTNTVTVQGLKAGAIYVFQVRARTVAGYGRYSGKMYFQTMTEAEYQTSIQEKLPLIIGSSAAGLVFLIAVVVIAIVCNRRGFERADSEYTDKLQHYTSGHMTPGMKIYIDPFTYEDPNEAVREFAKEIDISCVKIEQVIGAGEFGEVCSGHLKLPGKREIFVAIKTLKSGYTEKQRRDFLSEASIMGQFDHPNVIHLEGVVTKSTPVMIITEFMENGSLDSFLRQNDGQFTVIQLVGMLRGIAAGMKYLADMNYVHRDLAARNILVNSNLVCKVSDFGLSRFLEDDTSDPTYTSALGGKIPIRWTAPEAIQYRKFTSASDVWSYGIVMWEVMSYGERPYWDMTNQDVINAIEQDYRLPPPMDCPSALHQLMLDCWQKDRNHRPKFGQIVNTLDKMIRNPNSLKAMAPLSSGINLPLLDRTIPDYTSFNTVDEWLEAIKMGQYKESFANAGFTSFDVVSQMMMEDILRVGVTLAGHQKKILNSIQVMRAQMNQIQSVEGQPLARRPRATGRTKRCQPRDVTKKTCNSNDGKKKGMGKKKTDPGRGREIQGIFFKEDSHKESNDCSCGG

[2] = target: T1, Ephrin type-B receptor 2 (Homo sapiens); settings: at 10 µM
[3] = target: T2, Ephrin type-B receptor 3 (Homo sapiens) (UniProt P54753); settings: at 1 µM
T2 sequence (whole entry): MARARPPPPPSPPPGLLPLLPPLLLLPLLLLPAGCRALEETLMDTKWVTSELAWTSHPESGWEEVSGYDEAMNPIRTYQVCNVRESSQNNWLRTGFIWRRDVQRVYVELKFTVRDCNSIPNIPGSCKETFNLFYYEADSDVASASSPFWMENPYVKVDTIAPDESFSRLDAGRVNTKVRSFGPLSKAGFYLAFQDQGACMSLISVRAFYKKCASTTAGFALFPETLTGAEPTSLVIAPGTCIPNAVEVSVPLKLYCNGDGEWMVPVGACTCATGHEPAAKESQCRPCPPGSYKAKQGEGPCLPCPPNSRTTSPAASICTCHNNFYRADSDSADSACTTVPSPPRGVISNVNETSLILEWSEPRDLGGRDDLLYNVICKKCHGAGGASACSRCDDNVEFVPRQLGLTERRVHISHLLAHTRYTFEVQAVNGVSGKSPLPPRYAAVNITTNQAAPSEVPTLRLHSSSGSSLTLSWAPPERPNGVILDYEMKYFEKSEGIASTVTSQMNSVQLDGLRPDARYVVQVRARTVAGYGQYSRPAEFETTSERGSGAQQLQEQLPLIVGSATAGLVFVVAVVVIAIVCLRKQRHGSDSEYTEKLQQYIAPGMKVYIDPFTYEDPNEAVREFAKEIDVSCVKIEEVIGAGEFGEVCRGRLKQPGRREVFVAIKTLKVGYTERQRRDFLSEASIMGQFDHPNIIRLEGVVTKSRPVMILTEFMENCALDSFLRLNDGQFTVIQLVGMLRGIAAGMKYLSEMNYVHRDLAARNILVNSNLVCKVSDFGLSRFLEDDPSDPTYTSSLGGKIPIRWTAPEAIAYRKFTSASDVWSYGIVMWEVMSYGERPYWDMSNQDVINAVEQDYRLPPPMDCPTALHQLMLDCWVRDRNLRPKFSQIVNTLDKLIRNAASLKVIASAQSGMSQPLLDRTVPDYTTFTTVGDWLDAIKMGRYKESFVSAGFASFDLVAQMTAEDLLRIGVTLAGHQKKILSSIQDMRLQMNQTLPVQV

[4] = target: T2, Ephrin type-B receptor 3 (Homo sapiens); settings: at 10 µM
[5] = target: T3, Ephrin type-B receptor 4 (Homo sapiens) (UniProt P54760); settings: at 1 µM
T3 sequence (whole entry): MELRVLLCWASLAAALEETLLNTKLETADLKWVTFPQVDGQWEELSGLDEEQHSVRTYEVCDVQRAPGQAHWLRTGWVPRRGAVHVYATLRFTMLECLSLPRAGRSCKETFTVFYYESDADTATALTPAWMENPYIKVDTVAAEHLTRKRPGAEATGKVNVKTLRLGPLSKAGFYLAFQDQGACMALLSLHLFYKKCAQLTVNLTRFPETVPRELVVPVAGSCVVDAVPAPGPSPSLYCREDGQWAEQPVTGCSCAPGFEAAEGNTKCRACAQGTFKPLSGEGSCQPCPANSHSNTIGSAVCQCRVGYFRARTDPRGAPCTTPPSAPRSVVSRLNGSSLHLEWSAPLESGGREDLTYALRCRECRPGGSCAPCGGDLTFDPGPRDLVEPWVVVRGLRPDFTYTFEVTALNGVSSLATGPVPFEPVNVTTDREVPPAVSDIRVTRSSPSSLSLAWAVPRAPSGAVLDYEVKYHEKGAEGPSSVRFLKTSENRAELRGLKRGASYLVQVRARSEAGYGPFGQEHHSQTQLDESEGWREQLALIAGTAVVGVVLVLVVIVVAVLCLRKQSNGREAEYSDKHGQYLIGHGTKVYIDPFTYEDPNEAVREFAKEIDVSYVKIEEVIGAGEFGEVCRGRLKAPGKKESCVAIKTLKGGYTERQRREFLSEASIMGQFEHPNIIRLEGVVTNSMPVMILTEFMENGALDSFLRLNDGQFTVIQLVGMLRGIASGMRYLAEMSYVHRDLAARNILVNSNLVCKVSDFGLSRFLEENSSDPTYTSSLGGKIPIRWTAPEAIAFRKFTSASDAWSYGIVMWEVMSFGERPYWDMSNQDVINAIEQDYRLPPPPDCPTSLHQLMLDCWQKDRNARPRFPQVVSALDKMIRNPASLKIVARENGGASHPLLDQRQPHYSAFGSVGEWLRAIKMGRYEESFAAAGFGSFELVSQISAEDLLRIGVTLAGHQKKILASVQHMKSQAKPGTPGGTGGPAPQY

[6] = target: T3, Ephrin type-B receptor 4 (Homo sapiens); settings: at 10 µM
[7] = target: Receptor tyrosine-protein kinase erbB-4 (Homo sapiens) (UniProt Q15303); settings: at 10 µM
Chain of Receptor tyrosine-protein kinase erbB-4 (Homo sapiens) (Q15303 whole entry): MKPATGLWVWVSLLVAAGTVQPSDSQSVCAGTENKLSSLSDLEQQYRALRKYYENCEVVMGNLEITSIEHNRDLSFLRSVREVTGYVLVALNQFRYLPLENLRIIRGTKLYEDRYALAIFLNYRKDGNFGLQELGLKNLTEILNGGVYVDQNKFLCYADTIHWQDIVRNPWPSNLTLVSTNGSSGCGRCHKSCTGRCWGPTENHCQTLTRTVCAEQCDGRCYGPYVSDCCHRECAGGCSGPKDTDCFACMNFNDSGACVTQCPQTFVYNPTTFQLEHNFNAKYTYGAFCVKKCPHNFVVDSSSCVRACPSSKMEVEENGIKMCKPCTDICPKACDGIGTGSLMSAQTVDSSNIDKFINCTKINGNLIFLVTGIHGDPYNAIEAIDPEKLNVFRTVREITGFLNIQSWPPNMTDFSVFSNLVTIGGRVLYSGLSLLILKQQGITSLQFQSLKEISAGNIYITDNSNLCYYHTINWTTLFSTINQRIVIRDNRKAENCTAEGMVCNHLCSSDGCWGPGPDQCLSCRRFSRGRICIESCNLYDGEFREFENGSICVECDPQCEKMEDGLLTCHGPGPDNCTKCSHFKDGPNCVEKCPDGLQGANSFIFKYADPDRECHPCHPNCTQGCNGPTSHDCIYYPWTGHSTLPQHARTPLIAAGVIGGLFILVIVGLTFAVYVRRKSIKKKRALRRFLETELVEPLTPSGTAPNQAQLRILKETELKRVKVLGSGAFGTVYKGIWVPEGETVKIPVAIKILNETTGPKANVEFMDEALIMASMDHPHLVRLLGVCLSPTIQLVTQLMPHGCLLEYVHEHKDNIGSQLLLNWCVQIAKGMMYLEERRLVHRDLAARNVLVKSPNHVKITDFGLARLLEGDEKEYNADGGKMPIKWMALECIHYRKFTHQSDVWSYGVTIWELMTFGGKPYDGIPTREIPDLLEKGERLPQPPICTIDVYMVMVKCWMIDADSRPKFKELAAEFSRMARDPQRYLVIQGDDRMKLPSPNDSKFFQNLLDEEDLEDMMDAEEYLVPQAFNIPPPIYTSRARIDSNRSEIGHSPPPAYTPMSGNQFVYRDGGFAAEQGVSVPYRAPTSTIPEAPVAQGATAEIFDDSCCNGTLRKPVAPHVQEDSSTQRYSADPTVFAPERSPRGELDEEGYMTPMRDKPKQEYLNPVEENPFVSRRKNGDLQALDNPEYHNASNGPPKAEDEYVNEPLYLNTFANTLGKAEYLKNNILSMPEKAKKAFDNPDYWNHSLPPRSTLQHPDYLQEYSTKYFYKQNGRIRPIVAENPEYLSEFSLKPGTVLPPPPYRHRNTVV

[8] = target: Focal adhesion kinase 1 (Homo sapiens) (UniProt Q05397); settings: at 1 µM
Chain of Focal adhesion kinase 1 (Homo sapiens) (Q05397 2-1052 limits assumed): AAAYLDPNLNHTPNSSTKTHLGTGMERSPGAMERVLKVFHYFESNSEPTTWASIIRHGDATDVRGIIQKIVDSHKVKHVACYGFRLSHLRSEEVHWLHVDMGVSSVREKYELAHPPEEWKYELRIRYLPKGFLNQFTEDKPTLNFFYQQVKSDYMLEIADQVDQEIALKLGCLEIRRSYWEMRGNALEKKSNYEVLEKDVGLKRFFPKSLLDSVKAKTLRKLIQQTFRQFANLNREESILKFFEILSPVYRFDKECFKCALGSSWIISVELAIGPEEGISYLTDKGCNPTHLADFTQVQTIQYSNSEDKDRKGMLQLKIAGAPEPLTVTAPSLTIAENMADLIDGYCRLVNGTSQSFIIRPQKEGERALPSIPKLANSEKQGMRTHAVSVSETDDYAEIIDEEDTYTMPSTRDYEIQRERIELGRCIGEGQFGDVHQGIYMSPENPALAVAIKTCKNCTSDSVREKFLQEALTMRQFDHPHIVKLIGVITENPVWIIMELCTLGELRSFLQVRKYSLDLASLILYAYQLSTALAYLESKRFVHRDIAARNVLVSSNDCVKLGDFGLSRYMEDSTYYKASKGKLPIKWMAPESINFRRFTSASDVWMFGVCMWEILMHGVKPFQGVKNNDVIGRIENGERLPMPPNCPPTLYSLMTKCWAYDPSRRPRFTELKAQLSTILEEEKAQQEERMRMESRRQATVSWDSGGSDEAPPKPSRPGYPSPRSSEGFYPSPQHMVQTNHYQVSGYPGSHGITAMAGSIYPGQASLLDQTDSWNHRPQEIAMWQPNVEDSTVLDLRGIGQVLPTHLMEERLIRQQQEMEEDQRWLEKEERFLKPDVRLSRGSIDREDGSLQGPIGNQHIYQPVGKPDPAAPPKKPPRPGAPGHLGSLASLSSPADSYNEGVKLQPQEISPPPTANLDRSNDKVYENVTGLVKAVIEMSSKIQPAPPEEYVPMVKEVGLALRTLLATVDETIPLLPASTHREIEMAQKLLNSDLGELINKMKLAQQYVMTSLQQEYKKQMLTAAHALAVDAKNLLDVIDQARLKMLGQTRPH

[9] = target: T4, Ephrin type-B receptor 1 (Homo sapiens) (UniProt P54762); settings: at 10 µM
T4 sequence (whole entry): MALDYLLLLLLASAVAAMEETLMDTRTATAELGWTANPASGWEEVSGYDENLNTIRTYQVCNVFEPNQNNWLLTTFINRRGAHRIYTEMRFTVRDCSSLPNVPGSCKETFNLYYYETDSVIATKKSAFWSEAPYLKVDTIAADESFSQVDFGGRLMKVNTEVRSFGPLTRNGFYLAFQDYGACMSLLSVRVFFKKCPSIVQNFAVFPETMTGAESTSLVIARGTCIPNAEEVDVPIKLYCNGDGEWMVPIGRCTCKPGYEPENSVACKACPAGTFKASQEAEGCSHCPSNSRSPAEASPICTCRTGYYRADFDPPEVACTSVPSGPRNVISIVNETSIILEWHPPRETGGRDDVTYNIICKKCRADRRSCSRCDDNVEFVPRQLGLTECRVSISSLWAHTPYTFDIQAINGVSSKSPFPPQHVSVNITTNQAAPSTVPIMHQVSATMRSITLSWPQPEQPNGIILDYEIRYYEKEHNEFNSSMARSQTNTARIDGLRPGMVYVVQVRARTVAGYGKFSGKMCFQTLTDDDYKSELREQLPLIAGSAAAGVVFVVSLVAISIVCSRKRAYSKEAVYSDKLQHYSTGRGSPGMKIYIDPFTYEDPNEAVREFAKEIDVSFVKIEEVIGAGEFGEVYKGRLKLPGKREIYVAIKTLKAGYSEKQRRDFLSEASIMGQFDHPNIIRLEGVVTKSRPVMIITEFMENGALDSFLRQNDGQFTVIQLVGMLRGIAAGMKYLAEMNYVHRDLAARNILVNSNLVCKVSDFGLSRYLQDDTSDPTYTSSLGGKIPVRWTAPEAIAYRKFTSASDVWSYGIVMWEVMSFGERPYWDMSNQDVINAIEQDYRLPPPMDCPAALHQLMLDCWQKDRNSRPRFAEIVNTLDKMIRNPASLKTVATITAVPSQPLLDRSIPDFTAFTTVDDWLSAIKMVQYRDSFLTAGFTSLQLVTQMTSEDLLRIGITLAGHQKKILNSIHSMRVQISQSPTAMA

[10] = target: Receptor tyrosine-protein kinase erbB-4 (Homo sapiens) (UniProt Q15303); settings: at 1 µM

Compound | residual activity [1] [%] | residual activity [2] [%] | residual activity [3] | residual activity [4] [%] | residual activity [5] [%] | residual activity [6] [%] | residual activity [7] [%] | residual activity [8] [%] | residual activity [9] [%] | residual activity [10] [%]
CCc1nc(-c2ccc(OC)cc2)[nH]c1-c1ccncc1 | 120 | 115 | 110% (inactive) | 111 | 112 | 101 | 108 | 115 | – | –
COc1ccc2c(c[n+](C)c3c4cc5c(cc4ccc23)OCO5)c1OC | 121 | 121 | 126% (inactive) | 133 | 94 | 119 | 79 | 140 | 91 | 96
COc1cc2ncnc(Nc3ccc(OCc4ccccc4)cc3)c2cc1OC | 118 | 114 | 117% (inactive) | 100 | 117 | 132 | – | 136 | 106 | –
c1cc(-c2cnn3cc(-c4ccc(OCCN5CCCCC5)cc4)cnc23)ccn1 | 25 | 0 | 118% (inactive) | 117 | 20 | -1 | 100 | 123 | 0 | 129
CC(C)(C)c1cc(C=C(C#N)C#N)cc(Br)c1O | 116 | 121 | 96% (inactive) | 121 | 102 | 110 | 132 | 149 | 96 | 114
CCn1cnc2c(Nc3cccc(Cl)c3)nc(N[C@@H]3CCCC[C@@H]3N)nc21 | 56 | 0 | – | – | 51 | 9 | 68 | 53 | 1 | 83
COC(=O)[C@@]1(O)C[C@H]2O[C@]1(C)n1c3ccccc3c3c4c(c5c6ccccc6n2c5c31)C(=O)NC4 | 114 | 55 | 110% (inactive) | 100 | 71 | 22 | 19 | 39 | 4 | 64
COc1cc(OC)c(/C=C2\C(=O)Nc3ccccc32)c(OC)c1 | – | – | 124% (inactive) | 107 | 86 | 82 | 106 | 92 | 88 | –
COc1ccc2c(c1)/C(=C/c1cnc[nH]1)C(=O)N2 | – | 97 | – | – | 98 | 77 | – | 99 | 59 | 127
O=C1Nc2ccc3ncsc3c2/C1=C/c1c[nH]cn1 | 87 | 29 | 120% (inactive) | 131 | 79 | 29 | 102 | 73 | 9 | 88
CC(C)[C@H](CO)Nc1nc(Nc2cccc(Cl)c2)c2ncn(C(C)C)c2n1 | 71 | 3 | – | – | 37 | 4 | – | 65 | 15 | –
N/C(=N\[N+](=O)[O-])N/N=C\c1ccc(-c2cccc([N+](=O)[O-])c2)o1 | – | – | – | – | 90 | 90 | 88 | – | – | 100
C[S+]([O-])c1ccc(-c2nc(-c3ccc(F)cc3)c(-c3ccncc3)[nH]2)cc1 (stereo not given) | 101 | 61 | 114% (inactive) | 105 | 107 | 41 | 82 | 125 | 56 | 115
CN[C@@H]1C[C@H]2O[C@@](C)([C@@H]1OC)n1c3ccccc3c3c4c(c5c6ccccc6n2c5c31)C(=O)NC4 | – | – | – | 131 | 79 | – | – | – | – | –
O=c1[nH]c2ccccc2n1C1CCN(Cc2ccc(-c3nc4cc5[nH]cnc5cc4nc3-c3ccccc3)cc2)CC1 | 119 | 90 | 123% (inactive) | 105 | 109 | 117 | 61 | 143 | 76 | 99
O=[N+]([O-])/C=C/c1ccc2c(c1)OCO2 | 116 | 124 | 117% (inactive) | 111 | 114 | 127 | 101 | 141 | 116 | 86
O=C1c2ccccc2-c2nc3nnnn3nc21 | – | 138 | 108% (inactive) | 133 | 118 | 115 | – | – | – | 106
